The nature of test [1]: NCI Yeast Anticancer Drug Screen. Data for the rad50 strain (AID 155).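 Note: 0% = growth of vehicle-only cultures of the same strain.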 The following applies: S. cerevisiae rad50 strain growth inhibition, stronger effect = higher value. In short, it runs like this: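 A DNA repair-deficient yeast mutant serves as the test organism; compound-induced growth inhibition is calculated against vehicle-treated cells.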
Test [2] in a line: NCI Yeast Anticancer Drug Screen. Data for the mec2-1 strain (AID 157). The following applies: S. cerevisiae mec2-1 strain, stronger effect = higher value. In outline: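 Compounds were applied to mec2-1 yeast cells. Their growth was then compared with that of vehicle-treated cultures to give growth inhibition.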
Test [3] in a line: NCI Yeast Anticancer Drug Screen. Data for the sgs1 mgt1 strain (AID 161).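 Note: 0% = growth of cultures given vehicle only.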 Particulars: S. cerevisiae sgs1 mgt1 strain, stronger effect = higher value. In short, it runs like this:
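Compounds are added to genetically altered yeast, and growth is compared with cultures given vehicle alone to give percent inhibition.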

The nature of test [4]: NCI Yeast Anticancer Drug Screen. Data for the cln2 rad14 strain (AID 165).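 Note: 0% = growth equal to vehicle treated cultures.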 Particulars: S. cerevisiae cln2 rad14 strain, stronger effect = higher value. In outline:
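Strain: cln2 rad14 yeast, altered in cell cycle control and DNA damage repair. Read-out: growth inhibition vs vehicle.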

Test [5] is described as follows: NCI Yeast Anticancer Drug Screen. Data for the bub3 strain (AID 167). Particulars: S. cerevisiae bub3 mutant strain, stronger effect = higher value. In outline: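 Inhibition values come from growth of compound-treated mutant yeast normalised to vehicle-treated controls.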
Test [6] can be described thus: NCI Yeast Anticancer Drug Screen. Data for the mlh1 rad18 strain (AID 175). Particulars: S. cerevisiae mlh1 rad18 strain growth inhibition, stronger effect = higher value. In outline: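 A repair-deficient yeast strain is exposed to test compound, and growth is scored relative to vehicle-treated controls.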
Where [7] appears, read: at 5.0 µM (retest, dose inferred, filed as 0.5).
Setting [8] is: at 50.0 µM (retest, dose inferred, filed as 5.0).

This is part of a sample that, as a whole, favours compounds with a hit. Of some 79,000 tested, about 15% had one in any assay. A number with no mark means an inactive call. Active and inactive are the calls of the source. Cut-off read from the data, not from the text of the source: active = growth inhibition above about 70%; inactive = the rest.

Regarding `Cc1nc(-n2nc(-c3ccccc3)cc2-c2ccccc2)sc1C(/C=C\c1ccc([N+](=O)[O-])cc1)=N/NC(=S)NN`, the growth inhibition in test [1] (setting [7]) is 4%; in test [1] (setting [8]), 87% (active); in test [1] (at 50.0 µM), 61.3%; in test [2] (setting [7]), 3%; in test [2] (setting [8]) it was 86% (active); in test [2] (at 50.0 µM) it was 37.1%. Also, the growth inhibition in test [3] (setting [7]) was 11%; in test [3] (setting [8]), 91% (active); in test [3] (at 50.0 µM), 80.7% (active); in test [4] (setting [7]), 0%; in test [4] (setting [8]), 67%; in test [4] (at 50.0 µM), 10.8%. Moreover, the growth inhibition in test [5] (setting [7]) is 25%; in test [5] (setting [8]) it was 88% (active); in test [5] (at 50.0 µM), 65.7%; in test [6] (setting [7]) it was -2%; in test [6] (setting [8]) it was 80% (active); in test [6] (at 50.0 µM), 64.8%.
Consider `COc1ccc(NC(=O)OC(C)C)c(OC)c1`, for which the growth inhibition is 2% in test [1] (setting [7]); 10% in test [1] (setting [8]); -2.75% in test [1] (at 50.0 µM); -4% in test [2] (setting [7]); 4% in test [2] (setting [8]); 6.45% in test [2] (at 50.0 µM). The growth inhibition in test [3] (setting [7]) is -3%; in test [3] (setting [8]), 7%; in test [3] (at 50.0 µM) it was -21.4%; in test [4] (setting [7]), 5%; in test [4] (setting [8]), 2%; in test [4] (at 50.0 µM), 45.4%. Besides, the growth inhibition in test [5] (setting [7]) was 15%; in test [5] (setting [8]) it was 42%; in test [5] (at 50.0 µM), 18.4%; in test [6] (setting [7]), 3%; in test [6] (setting [8]), 8%; in test [6] (at 50.0 µM), -10.8%.
Take `CC(NNC(=S)N(C)C1CCCCC1)c1cc2ccccc2cn1` (configuration not stated): the growth inhibition in test [1] (setting [7]) was 48%; in test [1] (setting [8]), 92% (active); in test [1] (at 50.0 µM), 86.8% (active); in test [2] (setting [7]), 55%; in test [2] (setting [8]), 94% (active); in test [2] (at 50.0 µM), 75.3% (active). The growth inhibition was 97% (active) in test [3] (setting [7]); 94% (active) in test [3] (setting [8]); 85.5% (active) in test [3] (at 50.0 µM); 94% (active) in test [4] (setting [7]); 92% (active) in test [4] (setting [8]); 79.8% (active) in test [4] (at 50.0 µM). For the same molecule, the growth inhibition in test [5] (setting [7]) is 94% (active); in test [5] (setting [8]), 95% (active); in test [5] (at 50.0 µM), 84% (active); in test [6] (setting [7]) it was 51%; in test [6] (setting [8]) it was 93% (active); in test [6] (at 50.0 µM) it was 83% (active).
Consider `O=C(Nc1cccc(Br)c1)Oc1ccc(Cl)c2cccnc12`, for which the growth inhibition in test [1] (setting [7]) is 38%; in test [1] (setting [8]), 98% (active); in test [1] (at 50.0 µM), 89% (active); in test [2] (setting [7]) it was 4%; in test [2] (setting [8]), 99% (active); in test [2] (at 50.0 µM), 91.1% (active). The growth inhibition in test [3] (setting [7]) was 7%; in test [3] (setting [8]), 99% (active); in test [3] (at 50.0 µM), 91.7% (active); in test [4] (setting [7]) it was 4%; in test [4] (setting [8]), 97% (active); in test [4] (at 50.0 µM), 89% (active). Also, the growth inhibition in test [5] (setting [7]) was -7%; in test [5] (setting [8]), 98% (active); in test [5] (at 50.0 µM), 89.9% (active); in test [6] (setting [7]), 16%; in test [6] (setting [8]) it was 98% (active); in test [6] (at 50.0 µM), 90.8% (active).
Turning to `CC(C)C(NC(=O)/C=C\c1ccccc1)C(=O)O` (configuration not stated), the growth inhibition in test [1] (setting [7]) was -2%; in test [1] (setting [8]), 1%; in test [1] (at 50.0 µM), 88.4% (active); in test [2] (setting [7]), 1%; in test [2] (setting [8]), -6%; in test [2] (at 50.0 µM), 94.2% (active). Besides, the growth inhibition was -5% in test [3] (setting [7]); -7% in test [3] (setting [8]); 93.5% (active) in test [3] (at 50.0 µM); 7% in test [4] (setting [7]); -6% in test [4] (setting [8]); 95.3% (active) in test [4] (at 50.0 µM). Also, the growth inhibition in test [5] (setting [7]) was -3%; in test [5] (setting [8]) it was -1%; in test [5] (at 50.0 µM), 71.7% (active); in test [6] (setting [7]), -2%; in test [6] (setting [8]) it was 4%; in test [6] (at 50.0 µM) it was 95.2% (active).
As for `Brc1cc2ccccc2c2ccccc12`, the growth inhibition was 11% in test [1] (setting [7]); 91% (active) in test [1] (setting [8]); 75.1% (active) in test [1] (at 50.0 µM); -7% in test [2] (setting [7]); 54% in test [2] (setting [8]); 65.2% in test [2] (at 50.0 µM). In addition, the growth inhibition in test [3] (setting [7]) is 7%; in test [3] (setting [8]) it was 89% (active); in test [3] (at 50.0 µM), 59.8%; in test [4] (setting [7]), 11%; in test [4] (setting [8]), 28%; in test [4] (at 50.0 µM), -16.1%. Moreover, the growth inhibition in test [5] (setting [7]) is 23%; in test [5] (setting [8]), 81% (active); in test [5] (at 50.0 µM), 55.3%; in test [6] (setting [7]), 41%; in test [6] (setting [8]), 91% (active); in test [6] (at 50.0 µM) it was 40.8%.
In the case of `COC(=O)CCC(NC(=S)N/N=C/c1ccccn1)C(=O)OC` (configuration not stated), the growth inhibition is -2% in test [1] (setting [7]); 29% in test [1] (setting [8]); 72.1% (active) in test [1] (at 50.0 µM); -54% in test [2] (setting [7]); 47% in test [2] (setting [8]); 49.1% in test [2] (at 50.0 µM). The growth inhibition in test [3] (setting [7]) is -25%; in test [3] (setting [8]), 41%; in test [3] (at 50.0 µM) it was 57.4%; in test [4] (setting [7]), -11%; in test [4] (setting [8]) it was 33%; in test [4] (at 50.0 µM), 60.8%. The growth inhibition in test [5] (setting [7]) is -6%; in test [5] (setting [8]), 59%; in test [5] (at 50.0 µM) it was 71.8% (active); in test [6] (setting [7]) it was -30%; in test [6] (setting [8]), 48%; in test [6] (at 50.0 µM), 61.8%.
On to `O=C1c2ccccc2C(=O)c2sc(Nc3ccc(Cl)cc3)nc21`, for which the growth inhibition in test [1] (setting [7]) was 79% (active); in test [1] (setting [8]) it was 97% (active); in test [1] (at 50.0 µM), 90.5% (active); in test [2] (setting [7]), 84% (active); in test [2] (setting [8]) it was 99% (active); in test [2] (at 50.0 µM), 92.9% (active). In addition, the growth inhibition was 97% (active) in test [3] (setting [7]); 99% (active) in test [3] (setting [8]); 93.8% (active) in test [3] (at 50.0 µM); 58% in test [4] (setting [7]); 98% (active) in test [4] (setting [8]); 88.8% (active) in test [4] (at 50.0 µM). Besides, the growth inhibition in test [5] (setting [7]) was 98% (active); in test [5] (setting [8]) it was 99% (active); in test [5] (at 50.0 µM), 91.6% (active); in test [6] (setting [7]), 85% (active); in test [6] (setting [8]), 98% (active); in test [6] (at 50.0 µM), 91.2% (active).
As to `CCNC(=S)NNC(=S)NNc1ccccc1`, the growth inhibition in test [1] (setting [7]) was 52%; in test [1] (setting [8]), 98% (active); in test [1] (at 50.0 µM), 41.3%; in test [2] (setting [7]), 63%; in test [2] (setting [8]), 100% (active); in test [2] (at 50.0 µM), 38.5%. In addition, the growth inhibition in test [3] (setting [7]) is 31%; in test [3] (setting [8]) it was 70% (active); in test [3] (at 50.0 µM), 66.8%; in test [4] (setting [7]), 45%; in test [4] (setting [8]) it was 63%; in test [4] (at 50.0 µM), 3.85%. Besides, the growth inhibition was 36% in test [5] (setting [7]); 77% (active) in test [5] (setting [8]); 60.5% in test [5] (at 50.0 µM); 47% in test [6] (setting [7]); 100% (active) in test [6] (setting [8]); 38.5% in test [6] (at 50.0 µM).

Values taken from PubChem BioAssay (NCI).
